Assay outcomes (PubChem BioAssay)
In the library only some 11% were active in any assay of this set; here they are far more common.
RORg inh: ROR gamma (mouse) transcription inhibition. P51450. Drosophila S2 Gal4-RORgamma UAS-luciferase reporter, 20 h. Potency, µM (top dose mostly 53.6 µM), for the others: at the highest dose activity change, negative = inhibition, hits mostly inhibitors. hit rate 5.4% among 310,000. AID 2551; further: potency means the concentration at half of the fitted maximal effect; on the % scale 0 is the no-effect control and ±100 the full control effect; nearly all actives have a fitted effect of over 60% in size
Target sequence (P51450 whole entry, looked up, the tested form may be a part): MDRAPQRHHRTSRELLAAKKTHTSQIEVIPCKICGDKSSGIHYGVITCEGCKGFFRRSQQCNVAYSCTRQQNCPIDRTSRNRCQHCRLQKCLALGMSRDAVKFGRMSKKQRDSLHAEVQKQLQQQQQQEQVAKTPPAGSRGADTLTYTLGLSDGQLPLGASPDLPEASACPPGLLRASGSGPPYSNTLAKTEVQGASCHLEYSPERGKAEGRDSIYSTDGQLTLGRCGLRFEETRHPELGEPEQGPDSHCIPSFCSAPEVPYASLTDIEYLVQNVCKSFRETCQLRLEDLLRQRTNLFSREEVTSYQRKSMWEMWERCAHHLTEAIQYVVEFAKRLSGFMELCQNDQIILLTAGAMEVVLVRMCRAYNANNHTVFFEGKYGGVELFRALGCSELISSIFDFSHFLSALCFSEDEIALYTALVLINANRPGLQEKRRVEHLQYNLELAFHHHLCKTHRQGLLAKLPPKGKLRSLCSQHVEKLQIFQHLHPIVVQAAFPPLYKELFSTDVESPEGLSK
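Luciferase reporter read in Schneider cells carrying Gal4-RORγ (mouse) and UAS-Photinus luciferase; cells given compound 1 h before 700 uM copper sulfate induction, then incubated 20 h at ambient temperature.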
IL-1B inflam inh: inflammasome signaling inhibition, IL-1 beta readout. activity change, % at 57.5 µM. THP-1 LPS/ATP IL-1B secretion, AlphaLISA, 16 h; hits give low values. hit rate 4.7% among 360,000; in the data active means activity change below about -50%; inconclusive means mostly about -30% to -49%; further: on the % scale 0 is the no-effect control and ±100 the full control effect
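THP-1 cells pretreated 1 hr with compounds (up to 57.5 uM final), then stimulated with LPS (250 ng/mL final) plus ATP (1.25 mM final); secreted IL-1B measured by AlphaLISA after 16 hr, decreased signal indicating inhibition.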
MCF10A rereplic: DNA re-replication induction in MCF 10a cells. hit rate 2.9% among 350,000. MCF 10A DNA re-replication, Hoechst nuclear intensity, 48 h. Potency, µM (titrated, usually from 46.1 µM), without a hit: at the highest dose activity, positive = re-replication, hits mostly activators; further: potency means the concentration at half of the fitted maximal effect; % of control where 0% means no effect; nearly all actives have a fitted effect of over 50% in size
VP16 counter: counter-screen for ROR gamma inhibitors: Gal4-VP16 reporter; Drosophila S2 Gal4-VP16 UAS-luciferase, luminescence, 20 h; Potency, µM (series often up to 53.6 µM), inactives show top-dose activity, negative = inhibition, actives largely listed as inhibitors; hit rate 3.5% among 310,000; AID 2546;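 further: Gal4-VP16 expression switched on by copper sulfate through the metallothionein promoter; potency means the concentration at half of the fitted maximal effect; on the % scale 0 is the no-effect control and ±100 the full control effect; nearly all actives have a fitted effect of over 50% in size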
SW480 rereplic: inducers of DNA re-replication in SW480 colon cancer cells | SW480 DNA re-replication, Hoechst DNA content imaging, 48 h | Potency, µM (top dose mostly 46.1 µM), for the others: at the highest dose re-replication activation, actives largely listed as activators | hit rate 1.8% among 340,000 | AID 624297; further: potency means the concentration at half of the fitted maximal effect; % of control where 0% means no effect; nearly all actives have a fitted effect of over 55% in size
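DNA re-replication was detected as more nuclei of elevated Hoechst intensity after 48 hr exposure to compound (23 nL pinned per well of 250 cells).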
* = called active by the depositor; ? = inconclusive; · = not tested or not shown; [ ] = remark or other dose. Unless noted, the call rests on the fitted dose curve; in most records, active means well fitted curve in the direction sought with a large enough effect; inconclusive means small, poorly fitted or top-dose-only effect, or another doubt; inactive means no such curve, though single readings can be large; an effect the other way counts as inactive or inconclusive.

SMILES	RORg inh	IL-1B inflam inh	MCF10A rereplic	VP16 counter	SW480 rereplic
Cn1c(=O)c2c([nH]c(=S)n2Cc2ccc(Cl)cc2)n(C)c1=O	13µM*	45	-11%	?	1%
CC(C)CC(=O)NC(=S)Nc1ccccc1N1CCCC1	4µM*	36	6%	11µM*	-8%
CCC(C)NC(=O)c1ccc(-n2c(=S)[nH]c3ccccc3c2=O)cc1 (stereo not given)	13%	1	-5%	-4%	-4%
CCOc1cc(CNc2ccc(N(C)C)cc2)cc(Br)c1OCC(=O)NC(C)(C)C	10µM*	-11	?	-12%	?
Cc1ccc(NC(=O)c2cccc(S(=O)(=O)N(C)C3CCCCC3)c2)nc1	·	-2	11%	·	2%
O=C(N/N=C1\NC(=O)C(CO)(CO)S1)c1ccccc1	-4%	22	1%	-3%	-10%
CCNC(=S)Nc1cc(-c2ccc(Cl)cc2)[nH]n1	6.3µM*	-105*	1%	11µM*	-2%
CN(CC(=O)Nc1cccc(F)c1)C(=O)c1ccc(C2SCCS2)cc1	·	?	20%	·	-13%
CC(C)(C)c1ccc(-c2noc(CCC(=O)NCC3CCCO3)n2)cc1 (stereo not given)	1µM*	0	2%	10µM*	-5%
COc1ccc(/C=N\NC(=O)c2ccccc2F)cc1COc1ccc(F)cc1F	16µM*	66	?	20µM*	12µM*
COc1cccc(/C=C/C(=O)Nc2ccc3[nH]c(=O)[nH]c3c2)c1	-25%	114	16%	-1%	-9%
Cc1cccc(NCCC(=O)c2ccc([N+](=O)[O-])cc2)c1C	5%	5	?	-3%[10 µM]	133%
O=C(NCc1ccccc1OC(F)(F)F)C1CCC(=O)N(CCCN2CCOCC2)C1 (stereo not given)	·	2	·	·	·
Cc1ccccc1NC(=O)c1sc2nc3c(c(-c4ccco4)c2c1N)CCCC3	9%	?	?	2%	16µM*
CC(C)(C)c1ccc(OC2C(O)COC2/C=C/C#Cc2ccccc2)cc1 (stereo not given)	12%[10 µM]	·	·	15%[10 µM]	·
CCOC(=O)c1nnc(-c2ccccc2)nc1Oc1ccccc1Cl	4.5µM*	-15	?	5µM*	3%
OCCNc1ncnc2c1sc1nc(N3CCOCC3)c3c(c12)CCC3	-3%	-53*	1%	-12%	-2%
CCc1nc2ccc(C(=O)NC3CCN(Cc4ccccc4)CC3)cn2c1N(C)Cc1ccc(N(C)C)cc1	·	0	·	·	·
CCOc1ccc(/C=C2/SC(=O)NC2=S)cc1	11µM*	-7	24%	?	-7%
CN1CCN(CCn2c(=S)[nH]c3ccccc3c2=O)CC1	-8%	16	-7%	5%	-12%
C/C=C(\C)C(=O)O[C@H]1C[C@@]2(C)CCC(C(C)C)C2(O)CC[C@@]1(C)O (stereo not given in full)	2%	·	·	11%	·
CCOc1ccc(C(=O)NC(=S)N(Cc2ccccc2)Cc2ccccc2)cc1	0.28µM*	1	?	0.79µM*	?
CC(=O)N1CCN(C(=O)C(Cc2ccccc2)NC(=O)c2ccccc2)CC1 (stereo not given)	·	2	8%	·	-7%
COc1ccc(N2C(=O)CC(Sc3ncn[nH]3)C2=O)c(OC)c1 (stereo not given)	3.2µM*	-17	2.3µM*	22µM*	7.3µM*
c1ncc(-c2ccoc2)c(NC2CC2)n1	24%	·	·	-7%	·
SMILES	RORg inh	IL-1B inflam inh	MCF10A rereplic	VP16 counter	SW480 rereplic
Cc1cc(C)c[n+](C(C)C(=O)c2ccc(Cl)cc2)c1 (stereo not given)	-9%	-15	?	-6%	6%
Cc1cccc(N(CC(O)CON=C2c3ccccc3-c3ccccc32)S(C)(=O)=O)c1 (stereo not given)	18%	?	16µM*	-13%	?
CCOC(=O)Nc1ccc2c(c1)N(C(=O)CN(CC)CC)c1ccccc1C=C2	-1%	-7	12µM*	-12%	3%
Cc1ccc(/C=N/NC(=O)c2cc(-c3ccccc3)nc3ccccc23)o1	4µM*	41	5.8µM*	7.1µM*	?
O=S(=O)(c1cccs1)N1CCN(CC(O)COc2cc(Cl)ccc2Cl)CC1 (stereo not given)	-10%	-16	?	18µM*	10%
C=C(C)C1CC=C(C)C(OC(C)=O)C1 (stereo not given)	15%	·	·	-11%	·
CC(C)c1ccc(NC(=O)Nc2nc(C(N)c3ccccc3)cs2)cc1 (stereo not given)	·	-94*	·	·	·
COC(=O)c1ccc(Nc2cc(C)nc3ccc(C)cc23)cc1	?	-93*	18µM*	-26%	18µM*
Cc1csc(NC(=O)C(C)Oc2ccc(Cl)cc2C)n1 (stereo not given)	·	-24	-2%	·	1%
O=C(Nc1ccccn1)c1ccc2c(c1)OCCO2	10µM*	-23	10%	2%	?
CC1CCN(C(=O)CCC(=O)Nc2ccc([N+](=O)[O-])cc2)CC1	·	6	·	·	·
Cc1ccc(-n2nc3c(=O)n(CC(=O)NC(C)CCc4ccccc4)nc(C)c3c2C)cc1 (stereo not given)	3%	19	2%	-8%	0%
Cc1c(Cn2ccnc2)c2ccccc2n1CCC(=O)O	-4%	·	1%	3%	-14%
Cc1ccccc1NC(=O)c1cccc2nc3ccccc3nc12	1%	-18	?	-5%	18µM*
CCOc1ccc2nc(N(CCCN(C)C)C(=O)c3ccc(S(=O)(=O)N4CCc5ccccc5C4)cc3)sc2c1	10µM*	-14	?	?	?
Cc1nnc(N2C(=O)c3cccc4c([N+](=O)[O-])ccc(c34)C2=O)s1	4µM*	-95*	23µM*	3.2µM*	?
CC(=O)Nc1ccc(C(=O)N/N=C/c2cc(Br)cc(Br)c2O)cc1	5µM*	126	?	-25%	-146%
COc1cc(C=O)ccc1OCCCOc1ccccc1C(=O)O	1.4µM*	4	17%	6.3µM*	-1%
CCn1c(SCc2ccc(C(=O)Nc3cc(C)cc(C)c3)cc2)nnc1-c1ccncc1	27%	-65*	0%	-2%	-3%
